Measurements from PubChem BioAssay (Tox21).
Records with an inconclusive call do not appear. The source made the active and inactive calls. Unless noted, calls follow the shape of the dose curve; as a rule, active = well fitted curve in the direction sought with a large enough effect in the repeat runs; inconclusive = weak or mixed curves; inactive = no such curve, though single readings can be large; an effect the other way counts as inactive or inconclusive.

How the values were obtained:
[1] = qHTS assay to identify small molecule antagonists of the estrogen related receptor (ERR) signaling pathway from Tox21 library - cell viability counter screen (AID 1224834); also: nearly all actives have a fitted effect of over 30% in size
How it was run: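 Counter screen run in ERR cells (2,000 cells/well): cells pre-incubated 6 h, then treated with compounds for 17.5 h at 37 C. Fluorescence was read 30 min after CellTiter-Fluor addition.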

[2] = target: Luciferin 4-monooxygenase (Photinus pyralis) (UniProt P08659); assay: qHTS assay to identify small molecule inhibitors of firefly luciferase (AID 1224835); also: nearly all actives have a fitted effect of over 25% in size
How it was run: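 Quantitative HTS format; KM concentrations of both substrates. Purified P. pyralis FLuc activity quantified from luminescence images.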

[3] = qHTS assay to identify small molecule agonists of the constitutive androstane receptor (CAR) signaling pathway - cell viability counter screen (AID 1224836); also: nearly all actives have a fitted effect of over 45% in size
How it was run: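 HepG2-CYP2B6-hCAR, 2500 cells/well, 4 h pre-incubation; cpd 15 conc + PK11195 0.75 uM final; 23 h, 37 C/5% CO2; CellTiter-Fluor, fluorescence.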

[4] = qHTS assay to identify small molecule antagonists of the constitutive androstane receptor (CAR) signaling pathway - cell viability counter screen (AID 1224837); also: nearly all actives have a fitted effect of over 45% in size
How it was run: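 CITCO at 50 nM final was added alongside compounds (15 concentrations) to double-stable hCAR/CYP2B6-2.2kb HepG2 cells. Following 23 hr at 37 C, cell viability was quantified by CellTiter-Fluor fluorescence intensity.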

[5] = target: Nuclear receptor subfamily 1 group I member 3 (Homo sapiens) (UniProt Q14994); assay: qHTS assay to identify small molecule antagonists of the constitutive androstane receptor (CAR) signaling pathway (AID 1224838); also: nearly all actives have a fitted effect of over 40% in size
How it was run: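 Inhibition of CITCO-driven (50 nM final) CYP2B6 reporter expression is measured in HepG2 cells stably carrying hCAR. Fifteen compound concentrations are applied for 24 h at 37 C, followed by luciferase luminescence.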

[6] = target: Nuclear receptor subfamily 1 group I member 3 (Homo sapiens) (UniProt Q14994); assay: qHTS assay to identify small molecule agonists of the constitutive androstane receptor (CAR) signaling pathway (AID 1224839); also: nearly all actives have a fitted effect of over 15% in size
How it was run: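 HepG2-CYP2B6-hCAR cells, 2500/well, 4 h pre-incubation; compounds 15 conc.; PK11195 0.75 uM final; 24 h, 37 C/5% CO2; ONE-Glo luciferase read.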

[7] = qHTS assay to identify small molecule antagonists of the estrogen related receptor signaling pathway with the pleiotropic PPARgamma coactivator (PGC) from Tox21 10K library - cell viability counter screen (AID 1224840; active = well fitted cell-killing curve with a large enough effect in the repeat runs, not every such curve was filed as active; also: nearly all actives have a fitted effect of over 40% in size)
How it was run: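 Readout: fluorescence intensity from CellTiter-Fluor after 30 min at 37 C/5% CO2. Preceded by 17.5 h treatment of PGC/ERR cells with DMSO-dissolved compounds, added 6 h post-seeding.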

[8] = qHTS assay to identify small molecule antagonists of the estrogen related receptor signaling pathway with the pleiotropic PPARgamma coactivator (PGC) from Tox21 10K library (AID 1224841; call rule not given here; also: actives are mostly falling curves and most rising ones were filed inactive; nearly all actives have a fitted effect of over 50% in size)
How it was run: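 One-Glo luminescence, measured after half an hour at room temperature, quantified reporter output of PGC/ERR cells. These had been plated at 2,000 per well, incubated 6 h, dosed with compounds in DMSO, then kept 18 h at 37 C.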

[9] = qHTS assay to identify small molecule agonists of the estrogen related receptor signaling pathway with the pleiotropic PPARgamma coactivator (PGC) from Tox21 10K library (AID 1224842); also: nearly all actives have a fitted effect of over 15% in size
How it was run: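 PGC/ERR reporter cells (NTP line) were seeded 2,000 per well, rested 6 h at 37 C/5% CO2, then pin-dosed with compounds in DMSO for 18 h at 37 C; luciferase read by One-Glo luminescence after 30 min at room temperature.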

[10] = target: Thyrotropin receptor (Homo sapiens) (UniProt P16473); assay: qHTS assay to identify small molecule agonists of the thyroid stimulating hormone receptor (TSHR) signaling pathway (AID 1224843; calls by dose curve; also: nearly all actives have a fitted effect of over 45% in size)
How it was run: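 Compounds are titrated over 15 concentrations, in triplicate, onto TSHR-HEK293 cells seeded at 800/well. Plates sit 30 min at room temperature before cAMP-d2 and anti-cAMP cryptate are added; signal is read after a further hour.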

[11] = qHTS assay to identify small molecule agonists of the hypoxia (HIF-1) signaling pathway - cell viability counter screen (AID 1224844; calls by dose curve; also: nearly all actives have a fitted effect of over 50% in size)
How it was run: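 In this counter screen, HRE-bla ME-180 cell viability after 17 hrs of compound exposure at 37C was read by CellTiter-Glo luminescence, multiplexed with the beta-lactamase reporter measurement.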

[12] = qHTS assay to identify small molecule agonists of H2AX (AID 1224845; active = well fitted activation curve with a large enough effect in the signal ratio in the repeat runs, not every such curve was filed as active; the % refers to the signal ratio)
How it was run: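 Wild-type CHO-K1 cells plated overnight, then exposed 3 hr at 37C to compounds at 15 concentrations (0.76% DMSO). Lysed, then HTRF anti-pH2AX(S139)-cryptate/anti-H2AX-d2 detection after 24 hr at room temperature; emissions 665 and 620 nm.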

[13] = qHTS assay to identify small molecule agonists of H2AX - cell viability counter screen (AID 1224847; calls by dose curve; also: top concentration of the series differs between compounds; nearly all actives have a fitted effect of over 30% in size)
How it was run: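 Cells plated first: CHO-K1, 1000 per well in 10% FBS medium, incubated overnight at 37C. Then 15-point compound titration added (final DMSO 0.76%) for 3 hr. Finally CellTiter-Glo added and luminescence read.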

[14] = qHTS assay to identify small molecule antagonists of the estrogen related receptor (ERR) signaling pathway from Tox21 library (AID 1224848); also: nearly all actives have a fitted effect of over 50% in size
How it was run: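 First, 2,000 ERR cells per well were plated and held 6 h at 37 C/5% CO2. Next, compounds in DMSO were pinned in and left 18 h at 37 C. Finally, ONE-Glo was added and luminescence read after 30 min at room temperature.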

[15] = qHTS assay to identify small molecule agonists of the estrogen related receptor (ERR) signaling pathway from Tox21 library (AID 1224849; calls by dose curve; also: nearly all actives have a fitted effect of over 15% in size); conditions: ERR reporter cell line, ONE-Glo luciferase, 18 h; at 92.4 µM (top of the series) unless noted
How it was run: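 Luciferase activity in ERR pathway reporter cells served as the agonist readout; exposure lasted 18 h at 37 C, with ONE-Glo detection after 30 min at room temperature.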

[16] = qHTS RealTime-Glo MT Cell Viability Assay in HepG2 cells - 24 hour (AID 1224867); also: nearly all actives have a fitted effect of over 50% in size
How it was run: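 HepG2 suspension premixed with RealTime-Glo reagents is plated at 600 cells per well and left 5 h at 37 C/5% CO2. Compounds in DMSO then go in, and bioluminescence reflecting viable cell number is recorded over 40 h.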

[17] = qHTS RealTime-Glo MT Cell Viability Assay in HEK293 cells - 32 hour (AID 1224868)
How it was run: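 Reads taken at 0, 8, 16, 24, 32 and 40 h from the same wells. HEK293 cells (600/well) carried RealTime-Glo reagents from seeding, with compound added after a 5 h settle at 37 C.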

[18] = A CellTox Green Cytotoxicity Assay to monitor cytotoxicity in HEK293 cells - 0 hour (AID 1224869); also: nearly all actives have a fitted effect of over 50% in size
How it was run: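 Real-time, in one plate: 600 HEK293 cells/well with dead-cell DNA dye, pinned compound after 5 h, 37 C incubation over 40 h; viable cells give no appreciable fluorescence.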

[19] = qHTS RealTime-Glo MT Cell Viability Assay in HepG2 cells - 40 hour (AID 1224870); also: nearly all actives have a fitted effect of over 50% in size
How it was run: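 HepG2 cells mixed with RealTime-Glo MT reagents (NanoLuc plus cell-permeant prosubstrate) were seeded at 600 cells/well, incubated 5 h at 37 C/5% CO2, then pinned with compounds in DMSO; nonlytic luminescence tracked viability during 40 h treatment.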

[20] = qHTS assay to identify small molecule agonists of the hypoxia (HIF-1) signaling pathway (AID 1224846; active = well fitted activation curve with a large enough effect in the signal ratio in the repeat runs, not every such curve was filed as active; the % refers to the signal ratio)
How it was run: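 ME-180 HRE-bla reporter cells; compounds in DMSO, 17 h at 37C; read-out beta-lactamase via CCF4-AM FRET.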
% is scaled to controls: 0 for no effect and ±100 for the full control effect.

Luciferin 4-monooxygenase (Photinus pyralis), sequence (P08659 whole entry, looked up): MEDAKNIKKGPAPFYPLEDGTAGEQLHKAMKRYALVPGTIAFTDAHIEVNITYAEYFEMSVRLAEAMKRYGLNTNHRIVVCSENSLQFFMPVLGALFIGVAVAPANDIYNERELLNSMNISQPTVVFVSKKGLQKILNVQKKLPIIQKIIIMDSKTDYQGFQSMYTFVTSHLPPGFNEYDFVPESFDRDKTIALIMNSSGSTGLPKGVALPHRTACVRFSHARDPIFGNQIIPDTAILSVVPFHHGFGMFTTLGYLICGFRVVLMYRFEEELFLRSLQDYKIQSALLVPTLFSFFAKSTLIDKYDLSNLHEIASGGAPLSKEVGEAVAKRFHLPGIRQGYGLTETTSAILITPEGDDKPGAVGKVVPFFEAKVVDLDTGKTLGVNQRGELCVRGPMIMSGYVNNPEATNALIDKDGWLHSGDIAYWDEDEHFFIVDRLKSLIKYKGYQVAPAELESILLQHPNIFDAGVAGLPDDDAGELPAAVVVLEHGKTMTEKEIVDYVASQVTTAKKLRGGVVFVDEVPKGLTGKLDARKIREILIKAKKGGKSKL
Thyrotropin receptor (Homo sapiens), sequence (P16473 whole entry, looked up): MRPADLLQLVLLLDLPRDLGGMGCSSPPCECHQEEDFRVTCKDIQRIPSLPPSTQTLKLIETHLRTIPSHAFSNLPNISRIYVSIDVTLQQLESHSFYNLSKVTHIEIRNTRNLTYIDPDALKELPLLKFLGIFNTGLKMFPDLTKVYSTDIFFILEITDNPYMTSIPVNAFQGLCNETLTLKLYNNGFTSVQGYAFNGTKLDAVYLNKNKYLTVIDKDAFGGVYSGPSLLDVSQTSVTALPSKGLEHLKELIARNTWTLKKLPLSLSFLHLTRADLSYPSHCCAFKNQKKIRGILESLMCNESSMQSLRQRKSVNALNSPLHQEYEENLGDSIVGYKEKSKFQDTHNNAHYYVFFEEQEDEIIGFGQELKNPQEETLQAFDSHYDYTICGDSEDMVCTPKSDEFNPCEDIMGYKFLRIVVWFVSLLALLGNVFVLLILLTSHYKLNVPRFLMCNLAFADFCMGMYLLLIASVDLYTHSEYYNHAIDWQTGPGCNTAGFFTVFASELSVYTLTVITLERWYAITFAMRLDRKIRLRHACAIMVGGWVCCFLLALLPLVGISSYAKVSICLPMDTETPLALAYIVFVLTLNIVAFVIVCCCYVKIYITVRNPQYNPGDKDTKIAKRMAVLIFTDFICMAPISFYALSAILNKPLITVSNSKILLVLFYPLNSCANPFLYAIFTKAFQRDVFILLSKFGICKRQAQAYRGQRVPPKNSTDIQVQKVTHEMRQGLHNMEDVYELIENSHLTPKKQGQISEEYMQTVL
Nuclear receptor subfamily 1 group I member 3 (Homo sapiens), sequence (Q14994 whole entry, looked up): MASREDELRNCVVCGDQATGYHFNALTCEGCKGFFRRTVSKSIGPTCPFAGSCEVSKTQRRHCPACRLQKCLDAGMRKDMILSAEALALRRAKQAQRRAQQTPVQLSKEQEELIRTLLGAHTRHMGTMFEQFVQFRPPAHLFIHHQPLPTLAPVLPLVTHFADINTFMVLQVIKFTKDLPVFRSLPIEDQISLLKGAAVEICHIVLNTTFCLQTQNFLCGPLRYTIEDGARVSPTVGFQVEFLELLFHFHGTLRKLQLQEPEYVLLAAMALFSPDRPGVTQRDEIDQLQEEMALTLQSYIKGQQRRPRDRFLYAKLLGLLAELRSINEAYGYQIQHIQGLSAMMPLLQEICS

CC(=O)Nc1ccc(S(N)(=O)=O)cc1
inactive: Potency [1] | Potency [2] | Potency [3] | Potency [4] | Potency [5] | Potency [6] | Potency [7] | Potency [8] | outcome [9] | Potency [10] | Potency [11] | outcome [12] | Potency [13] | Potency [14] | activity change, positive = activation [15] 4.26% | Potency [16] | Potency [17] | Potency [18] | Potency [19]

CCc1nccnc1CC
inactive: viability change, negative = cytotoxic [1] 6.79% [at 19 µM] | activity change, negative = inhibition [2] 1.9% [at 23.6 µM] | viability change, negative = cytotoxic [3] 4.25% [at 19 µM] | activity change, negative = cytotoxicity [4] -1.21% [at 19 µM] | activity, negative = inhibition [5] -16.5% [at 19 µM] | activation [6] -0.0673% [at 19 µM] | viability change, negative = cytotoxic [7] 1.05% [at 19 µM] | activity, negative = inhibition [8] 4.39% [at 19 µM] | activation [9] 1.3% [at 19 µM] | Potency [10] | activity change, negative = cytotoxicity [11] 5.25% [at 15.8 µM] | outcome [12] | activation [20] 0.257% [at 15.8 µM] | Potency [13] | activity, negative = inhibition [14] 3.93% [at 19 µM] | activity change, negative = cytotoxicity [16] -0.21% [at 15.8 µM] | activity change, negative = cytotoxic [17] 3.89% [at 15.8 µM] | cytotoxicity [18] -0.912% [at 15.8 µM] | activity change, negative = cytotoxic [19] -2.15% [at 15.8 µM]

Cc1cnc(NS(=O)(=O)c2ccc(N)cc2)nc1
inactive: Potency [1] | Potency [2] | Potency [3] | Potency [4] | Potency [5] | Potency [6] | Potency [7] | Potency [8] | outcome [9] | Potency [10] | Potency [11] | outcome [12] | outcome [20] | Potency [13] | Potency [14] | activity change, positive = activation [15] 2.51% [at 42.5 µM] | Potency [16] | Potency [17] | Potency [18] | Potency [19]

NS(=O)(=O)c1ccccc1Cl
inactive: Potency [1] | Potency [2] | Potency [3] | Potency [4] | Potency [5] | Potency [6] | Potency [7] | Potency [8] | outcome [9] | Potency [10] | Potency [11] | outcome [12] | outcome [20] | Potency [13] | Potency [14] | activity change, positive = activation [15] 2.78% | Potency [16] | Potency [17] | Potency [18] | Potency [19]

CCC(C)S (configuration not stated)
inactive: viability change, negative = cytotoxic [1] 1.27% [at 3.27 µM] | activity change, negative = inhibition [2] 5.34% [at 4.07 µM] | viability change, negative = cytotoxic [3] 6.36% [at 3.27 µM] | activity change, negative = cytotoxicity [4] 4.49% [at 3.26 µM] | activity, negative = inhibition [5] -7.32% [at 3.26 µM] | activation [6] 0.262% [at 3.27 µM] | viability change, negative = cytotoxic [7] 2.53% [at 3.27 µM] | activity, negative = inhibition [8] 1.33% [at 3.27 µM] | activation [9] 0.822% [at 3.27 µM] | activation [10] -2.63% [at 3.27 µM] | activity change, negative = cytotoxicity [11] 6.65% [at 2.72 µM] | activation (H2AX phosphorylation) [12] -0.0858% [at 5.45 µM] | activity change, negative = cytotoxicity [13] 4.19% [at 5.43 µM] | activity, negative = inhibition [14] 2.44% [at 3.27 µM] | activity change, positive = activation [15] 2.37% [at 3.27 µM] | activity change, negative = cytotoxicity [16] 1.23% [at 2.72 µM] | activity change, negative = cytotoxic [17] 3.1% [at 2.72 µM] | cytotoxicity [18] -0.294% [at 2.72 µM] | activity change, negative = cytotoxic [19] 2.53% [at 2.72 µM]

O=C(O)COc1nn(Cc2ccccc2)c2ccccc12
inactive: Potency [1] | Potency [2] | Potency [3] | Potency [4] | Potency [5] | Potency [6] | Potency [7] | Potency [8] | outcome [9] | Potency [10] | Potency [11] | outcome [12] | outcome [20] | Potency [13] | Potency [14] | activity change, positive = activation [15] 0.25% [at 42.5 µM] | Potency [16] | Potency [17] | Potency [18] | Potency [19]
